Where “and” joins values, the source holds several entries; their conditions need not be identical. Identical values can stand only once. Results filed as inconclusive are left out. The source holds several records for some structures; these can differ, active in one and inactive in another. Calls of active or inactive are those of the source. Unless noted, calls follow the shape of the dose curve; as a rule, active = well fitted curve in the direction sought with a large enough effect; inconclusive = small, poorly fitted or top-dose-only effect, or another doubt; inactive = no such curve, though single readings can be large; an effect the other way counts as inactive or inconclusive.

The nature of experiment [1]: Identifying Small Molecule Inhibitors of Pancreatic Cancer Stem Cells (A278, Adherent) (AID 1259361).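 Also: viability read after 48 h compound exposure; nearly all actives have a fitted effect of over 35% in size.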 In a few lines:
(§1)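 Luminescent ATP readout (CellTiter-Glo) quantifies surviving cells after a 48 h drug incubation. Normalization uses DMSO wells as no inhibition and media-only wells as full inhibition; bortezomib served as positive control.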

Experiment [2] can be described thus: Identifying Small Molecule Inhibitors of Pancreatic Cancer Stem Cells (Panc1, Adherent) (AID 1259362). Also: potency is read from the fitted curve at half-maximal effect. Particulars: Potency: viability. In short, it runs like this:
as §1

Experiment [3] is described as follows: P-glycoprotein substrates identified in KB-8-5-11 adenocarcinoma cell line, qHTS therapeutic library screen (AID 1346987). Also: nearly all actives have a fitted effect of over 65% in size. Also: potency is read from the fitted curve at half-maximal effect. In a few lines:
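KB-8-5-11: colchicine-selected sub-line of KB-3-1 over-expressing P-gp; assay medium lacked colchicine. 72 h drug exposure at 37 degree C, CellTiter-Glo.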
On the technique in general: qHTS replaces the single test concentration by a dilution series.

The nature of experiment [4]: NS1 protein of Zika virus - qHTS assay to identify small molecule inhibitors in human HEK 293 cells (AID 1347053). Also: nearly all actives have a fitted effect of over 55% in size. Also: potency is read from the fitted curve at half-maximal effect. In short, it runs like this: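 Following 20 h seeding, HEK 293 cells took compound, then 1 h later ZIKV MR766 (MOI = 0.5). Incubation ran 24 h at 37 C before TR-FRET detection of NS1; a drop in signal indicates inhibition.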
Experiment [5] can be described thus: P-glycoprotein substrates identified in KB-3-1 adenocarcinoma cell line, qHTS therapeutic library screen (AID 1346986). Also: nearly all actives have a fitted effect of over 60% in size.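 Also: potency is read from the fitted curve at half-maximal effect; potency is for cytotoxicity meaning loss of cell viability.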 In a few lines: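 KB-3-1 parental cells and P-gp-overexpressing KB-8-5-11 (colchicine omitted during assay) plated at 500 cells/well, dosed in dose-response, incubated 72 h at 37 degree C. CellTiter-Glo luminescence read; KB-8-5-11 also tested with tariquidar.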

Experiment [6] deals with Atrial natriuretic peptide receptor 1 (Homo sapiens) (UniProt P16066). Description: Natriuretic polypeptide receptor (hNpr1) antagonism - Pilot screen (AID 1347049; calls by dose curve;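 also: agonist-evoked cGMP luminescence read 20 min after hNppA addition; series mostly up to about 58 µM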). In short, it runs like this:
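HEK293 cells co-expressing hNpr1 and the GloSensor pGS-40F cGMP luciferase sensor were preloaded with 2% GloSensor reagent for 2 h. Compounds were added for 30 min at room temperature, then cells were stimulated with 0.1 nM hNppA for 20 min before luminescence readout.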

For experiment [7], the target named is Atrial natriuretic peptide receptor 2 (Homo sapiens) (UniProt P20594). Nature of the experiment: Natriuretic polypeptide receptor (hNpr2) antagonism - Pilot subtype selectivity assay (AID 1347050; calls by dose curve). In short, it runs like this:
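cGMP-sensor HEK293/hNpr2 cells; 2% GloSensor reagent 2 h RT; compounds 30 min; baseline luminescence read; 1 nM hNppC agonist 20 min RT; final luminescence read by CCD camera. Antagonism = reduced post-agonist signal.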

Experiment [8] deals with T1, Tyrosine-protein phosphatase non-receptor type substrate 1 (Homo sapiens) + Leukocyte surface antigen CD47 (Homo sapiens) (UniProt P78324+Q08722). Nature of the experiment: CD47-SIRPalpha protein protein interaction - LANCE assay qHTS validation (AID 1347057; active = well fitted curve in the direction sought with a large enough effect in the signal ratio, with a control signal flat, not every such curve was filed as active; the % refers to the signal ratio; also: series mostly up to about 38 µM). In short, it runs like this:
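First, His-tagged CD47 and Eu-labelled anti-His antibody met the compound for 30 min; next, site-specifically biotinylated SIRPalpha was added for 30 min; finally streptavidin-APC was added before reading the TR-FRET ratio.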
Background: Time-resolved FRET reads energy transfer from a long-lived donor to a nearby acceptor.

The target of experiment [9] is T1, Tyrosine-protein phosphatase non-receptor type substrate 1 (Homo sapiens) + Leukocyte surface antigen CD47 (Homo sapiens). Nature of the experiment: CD47-SIRPalpha protein protein interaction - HTRF assay qHTS validation (AID 1347058; active = well fitted curve in the direction sought with a large enough effect in the signal ratio, not every such curve was filed as active; the % refers to the signal ratio; also: series mostly up to about 38 µM). In short, it runs like this: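 TR-FRET read (Ch1/Ch2 ratio) of soluble extracellular CD47 and Avi-biotinylated SIRPalpha domains in PBS pH 7.4 with 0.05% IGEPAL; 7-point compound titration. Sequential 30 min room-temperature steps; non-biotinylated SIRPalpha as control inhibitor.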

Experiment [10] shares this target. Description: CD47-SIRPalpha protein protein interaction - Alpha assay qHTS validation (AID 1347059).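 Also: bead proximity luminescence from CD47 binding SIRPalpha after compound preincubation with SIRPalpha.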 In a few lines:
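Soluble extracellular domains: Avi-tag biotinylated SIRPalpha (25 nM) preincubated 30 min RT with compound, then 6His-CD47 (12.5 nM) 30 min; Ni-NTA acceptor and streptavidin donor beads (10 ug/mL) 30 min, AlphaScreen read. PBS pH 7.4, 0.05% IGEPAL.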

T1 sequence (P78324 whole entry, looked up): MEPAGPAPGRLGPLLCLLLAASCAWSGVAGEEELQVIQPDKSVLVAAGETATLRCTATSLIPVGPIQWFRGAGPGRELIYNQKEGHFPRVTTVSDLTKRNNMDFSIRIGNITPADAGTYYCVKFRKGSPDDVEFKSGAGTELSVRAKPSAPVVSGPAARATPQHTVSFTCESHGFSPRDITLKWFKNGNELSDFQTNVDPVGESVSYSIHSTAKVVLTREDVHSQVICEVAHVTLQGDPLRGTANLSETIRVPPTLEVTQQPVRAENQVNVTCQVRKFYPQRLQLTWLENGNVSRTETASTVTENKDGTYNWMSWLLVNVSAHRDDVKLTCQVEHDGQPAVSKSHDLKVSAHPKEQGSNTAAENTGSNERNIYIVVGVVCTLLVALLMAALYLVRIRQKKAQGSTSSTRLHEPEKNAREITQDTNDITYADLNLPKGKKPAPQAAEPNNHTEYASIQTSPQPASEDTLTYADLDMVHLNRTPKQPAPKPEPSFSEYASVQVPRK
T1 sequence (Q08722 whole entry, looked up): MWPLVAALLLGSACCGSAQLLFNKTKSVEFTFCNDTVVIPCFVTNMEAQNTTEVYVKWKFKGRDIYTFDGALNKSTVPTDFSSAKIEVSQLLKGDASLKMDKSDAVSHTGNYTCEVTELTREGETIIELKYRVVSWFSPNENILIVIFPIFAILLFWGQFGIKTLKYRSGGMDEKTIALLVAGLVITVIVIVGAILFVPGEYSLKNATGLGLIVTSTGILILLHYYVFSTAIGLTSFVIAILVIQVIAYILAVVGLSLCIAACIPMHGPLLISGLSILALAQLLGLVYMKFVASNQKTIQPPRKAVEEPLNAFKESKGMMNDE
Sequence of Atrial natriuretic peptide receptor 1 (Homo sapiens) (P16066 whole entry, looked up): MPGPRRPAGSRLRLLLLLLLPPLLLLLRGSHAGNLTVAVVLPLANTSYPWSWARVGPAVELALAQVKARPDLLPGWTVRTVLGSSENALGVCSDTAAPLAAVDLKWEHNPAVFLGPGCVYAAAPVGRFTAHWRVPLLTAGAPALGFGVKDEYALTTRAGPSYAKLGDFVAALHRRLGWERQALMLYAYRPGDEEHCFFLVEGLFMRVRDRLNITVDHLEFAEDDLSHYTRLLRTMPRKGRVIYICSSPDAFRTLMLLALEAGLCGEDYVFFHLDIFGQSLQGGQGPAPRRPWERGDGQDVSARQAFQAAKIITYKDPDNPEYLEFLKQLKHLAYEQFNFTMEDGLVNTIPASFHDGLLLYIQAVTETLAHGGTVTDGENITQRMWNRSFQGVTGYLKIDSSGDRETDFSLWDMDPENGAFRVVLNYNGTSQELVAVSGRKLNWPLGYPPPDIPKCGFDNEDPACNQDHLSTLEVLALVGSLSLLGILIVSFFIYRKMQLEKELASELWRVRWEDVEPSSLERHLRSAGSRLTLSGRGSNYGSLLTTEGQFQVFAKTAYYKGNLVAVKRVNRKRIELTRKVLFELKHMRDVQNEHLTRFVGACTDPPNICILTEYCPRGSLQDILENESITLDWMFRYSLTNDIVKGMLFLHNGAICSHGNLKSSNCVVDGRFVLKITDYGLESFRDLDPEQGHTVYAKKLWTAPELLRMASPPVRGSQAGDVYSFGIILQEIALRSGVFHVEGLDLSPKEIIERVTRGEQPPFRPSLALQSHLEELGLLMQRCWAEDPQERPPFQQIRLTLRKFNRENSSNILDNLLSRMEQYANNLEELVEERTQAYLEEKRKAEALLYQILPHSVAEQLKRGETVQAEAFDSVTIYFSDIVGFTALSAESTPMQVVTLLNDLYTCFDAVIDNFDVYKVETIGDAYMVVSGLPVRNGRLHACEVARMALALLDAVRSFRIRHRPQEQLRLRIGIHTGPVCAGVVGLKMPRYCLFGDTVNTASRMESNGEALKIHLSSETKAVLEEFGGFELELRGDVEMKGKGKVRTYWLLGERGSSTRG
Sequence of Atrial natriuretic peptide receptor 2 (Homo sapiens) (P20594 whole entry, looked up): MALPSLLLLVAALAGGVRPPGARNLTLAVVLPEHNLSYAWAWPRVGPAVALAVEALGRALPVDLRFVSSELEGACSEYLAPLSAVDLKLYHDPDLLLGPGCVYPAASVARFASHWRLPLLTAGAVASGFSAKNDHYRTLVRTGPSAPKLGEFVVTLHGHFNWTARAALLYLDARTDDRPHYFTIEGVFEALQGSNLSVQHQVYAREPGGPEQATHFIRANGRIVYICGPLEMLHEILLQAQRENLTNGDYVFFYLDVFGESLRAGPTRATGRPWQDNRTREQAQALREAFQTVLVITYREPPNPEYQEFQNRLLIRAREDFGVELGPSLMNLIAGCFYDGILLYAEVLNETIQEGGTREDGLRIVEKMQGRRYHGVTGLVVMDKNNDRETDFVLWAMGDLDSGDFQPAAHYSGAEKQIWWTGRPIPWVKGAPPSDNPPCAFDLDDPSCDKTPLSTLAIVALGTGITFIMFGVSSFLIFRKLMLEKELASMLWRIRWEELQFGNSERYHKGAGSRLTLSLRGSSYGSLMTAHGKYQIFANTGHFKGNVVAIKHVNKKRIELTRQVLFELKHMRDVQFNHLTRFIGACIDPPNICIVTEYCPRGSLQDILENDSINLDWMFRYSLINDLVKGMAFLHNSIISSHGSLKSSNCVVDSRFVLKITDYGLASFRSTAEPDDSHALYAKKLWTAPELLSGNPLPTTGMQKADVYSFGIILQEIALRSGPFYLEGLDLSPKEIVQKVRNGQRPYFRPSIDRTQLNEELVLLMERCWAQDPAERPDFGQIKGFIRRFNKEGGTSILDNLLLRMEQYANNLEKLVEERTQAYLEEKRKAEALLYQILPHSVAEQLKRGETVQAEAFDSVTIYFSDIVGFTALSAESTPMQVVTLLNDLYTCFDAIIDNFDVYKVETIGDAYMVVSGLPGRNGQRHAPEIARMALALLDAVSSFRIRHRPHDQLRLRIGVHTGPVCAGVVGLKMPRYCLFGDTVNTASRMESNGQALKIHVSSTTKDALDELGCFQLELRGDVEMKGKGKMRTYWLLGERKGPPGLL

As to `OC[C@H]1O[C@@H](n2cnc3c2NC=NC[C@@H]3O)C[C@H]1O`, the IC50 (viability decrease) in experiment [1] was 20.9 µM (active). For the same compound, the Potency result in experiment [2], in [3] and in experiment [4] was “inactive” each time.

`COc1cc(N2CCC(N3CCN(C)CC3)CC2)ccc1Nc1ncc(Cl)c(Nc2ccccc2S(=O)(=O)C(C)C)n1`: the IC50 (viability decrease) in experiment [1] is 6.62 µM (active). Besides, in experiment [3], the Potency is 651 nM (active).

In the case of `O=c1cc(N2CCOCC2)oc2c(-c3cccc4c3sc3ccccc34)cccc12`, the IC50 (viability decrease) in experiment [1] was 18.7 µM (active). For the same compound, the figures for the Potency in [2] and in [4] were 23.5 µM (active) and 18.7 µM (active), respectively. The Potency result in [5] and in experiment [3] was “inactive” throughout.

In the case of `CCOC(=O)C1=C(N)Oc2ccc(Br)cc2C1C(C#N)C(=O)OCC` (stereo not drawn), the Potency result in experiment [5], in experiment [3] and in experiment [4] was “inactive” each time.

As to `CNC(=O)c1ccc2cc(C3(O)CCn4cncc43)ccc2c1` (stereo not drawn), the Potency result in experiment [5], in experiment [3] and in experiment [4] was “inactive” each time.

In the case of `CCN1CCC[C@H]1CNC(=O)c1cc(S(N)(=O)=O)ccc1OC`, the Potency result in [5], in [3] and in experiment [4] was “inactive” in each case. The result in [6], in [7], in experiment [8], in [9] and in experiment [10] was inactive.

As to `COc1ccc(-c2coc3cc(O)cc(O)c3c2=O)cc1`, the Potency entry in experiment [5], in experiment [3] and in [4] was “inactive” each time.

`C[C@H](NC(=O)C(=O)Nc1ccccc1C(C)(C)C)C(=O)N[C@@H](CC(=O)O)C(=O)COc1c(F)c(F)cc(F)c1F`: the Potency result in [5], in experiment [3] and in experiment [4] was “inactive” each time.

For `O=c1ccn([C@@H]2O[C@H](CO)[C@H](O)[C@H]2O)c(=O)[nH]1`, the Potency entry in experiment [5], in experiment [3] and in experiment [4] was “inactive” in each case.

Take `OC[C@H]1O[C@@H](Oc2cc(O)cc(C=Cc3ccc(O)cc3)c2)[C@H](O)[C@@H](O)[C@H]1O`: the Potency entry in [5], in [3] and in experiment [4] was “inactive” in each case.

Consider `Nc1ncnc2c1ncn2[C@@H]1O[C@@H](CO)[C@H](O)[C@H]1O`, for which the Potency result in experiment [5], in experiment [3] and in [4] was “inactive” throughout.

With `CC1(C)S[C@H]2[C@H](NC(=O)[C@@H](N)c3ccc(O)cc3)C(=O)N2[C@@H]1C(=O)O`, the Potency entry in experiment [5], in experiment [3] and in experiment [4] was “inactive” in each case.

With `O=c1c(-c2ccc(O)cc2)coc2cc(O[C@@H]3O[C@H](CO)[C@H](O)[C@H](O)[C@H]3O)ccc12`, the Potency result in experiment [5], in experiment [3] and in experiment [4] was “inactive” throughout.

On to `CC[C@H]1OC(=O)[C@H](C)[C@@H](O[C@H]2C[C@@](C)(OC)[C@@H](O)[C@H](C)O2)[C@H](C)[C@@H](O[C@@H]2O[C@H](C)C[C@H](N(C)C)[C@@H]2O)[C@](C)(O)C[C@@H](C)CN(C)[C@H](C)[C@@H](O)[C@]1(C)O`, for which the Potency entry in experiment [5], in experiment [3] and in [4] was “inactive” throughout.

Take `COc1cccc(-c2cc(=O)c3ccccc3o2)c1N`: the Potency result in [5], in experiment [3] and in experiment [4] was “inactive” each time. Further, the compound was called inactive in experiment [6], in experiment [8] and in experiment [10].

In the case of `CC1(C)Cc2c(sc(NC(=S)NC(=O)c3ccccc3)c2C(=O)O)CO1`, the Potency entry in [5], in experiment [3] and in [4] was “inactive” throughout.

With `CC(=O)CCCCn1c(=O)c2c(ncn2C)n(C)c1=O`, the Potency entry in experiment [5], in experiment [3] and in experiment [4] was “inactive” throughout. The call in experiment [6] and in experiment [7] was inactive.

As to `CCN(CC)CCOc1ccc(C(=C(Cl)c2ccccc2)c2ccccc2)cc1`, the Potency entry in experiment [5], in experiment [3] and in [4] was “inactive” each time.

As for `Nc1nc(F)nc2c1ncn2[C@@H]1O[C@H](COP(=O)(O)O)[C@@H](O)[C@H]1O`, the Potency entry in [5], in experiment [3] and in [4] was “inactive” each time.

Take `O=c1c(O)c(-c2ccc(O)cc2)oc2cc(O)cc(O)c12`: the Potency result in [5], in experiment [3] and in experiment [4] was “inactive” throughout.

As for `CCC(=O)NC[C@H](Cc1ccc(OCCc2nc(-c3ccccc3)oc2C)cc1)NC(C)=CC(=O)c1ccc(C(F)(F)F)cc1`, the Potency entry in experiment [5] and in experiment [3] was “inactive” in each case. In [4], the Potency is 16.6 µM (active).

`COc1cccc([C@@H](C)NCCCc2ccccc2Cl)c1`: the Potency result in experiment [5], in [3] and in experiment [4] was “inactive” throughout.

In the case of `CC(=O)O[C@]1(C(C)=O)CC[C@@H]2[C@@H]3C[C@H](C)C4=CC(=O)CC[C@]4(C)[C@H]3CC[C@@]21C`, the Potency result in [5] and in experiment [3] was “inactive” throughout.

For `CCN(CC)CCNC(=O)c1ccc(N)cc1`, the Potency result in [5], in [3] and in experiment [4] was “inactive” each time. The compound was classed as inactive in [6], in [7], in experiment [8], in [9] and in [10].

As to `NC(=O)c1cnc(-c2ccc(C3(N)CCC3)cc2)c(-c2ccccc2)c1`, the Potency in [5] was 16.4 µM (active). Also, the Potency entry in [3] is “inactive”.

In the case of `O=C(O)c1ccc(-c2c[nH]c3ncc(-c4ccccc4)cc23)cc1C1CCCC1`, the Potency entry in [5] and in experiment [4] was “inactive” throughout. Further, the Potency result in [3] is “inactive and 3.66 µM (active)”.

With `O=C(Nc1c(Cl)cncc1Cl)c1ccc(OC(F)F)c(OCC2CC2)c1`, the Potency result in [5], in experiment [3] and in [4] was “inactive” throughout.

As to `COc1cc(N2CCC(N3CCN(C)CC3)CC2)ccc1Nc1ncnc(Nc2ccccc2S(=O)(=O)C(C)C)n1`, the Potency is 10.3 µM (active) in experiment [5]; 5.9 µM (active) and 9.2 µM (active) in experiment [3].

For the compound `Cc1ccc(Nc2cc(-c3cccc(N4C(=O)c5ccccc5C4=O)c3)ncn2)cc1NS(C)(=O)=O`, the Potency result in [5] and in experiment [3] was “inactive” in each case.

Turning to `CN(C)CCC=C1c2ccccc2COc2ccc(CC(=O)O)cc21`, the Potency entry in experiment [5], in experiment [3] and in experiment [4] was “inactive” throughout.

The values are drawn from PubChem BioAssay (NCATS).
